According to PubChem BioAssay (EPA / NIEHS):
Values joined by “and” are separate entries in the source; they are usually repeats but may differ in a detail not shown here. Identical values can stand only once. Records with an inconclusive call do not appear. Active and inactive are the calls of the source. How the source made its calls: active means hit-call score of the fitted dose curve at least 0.9, where 1 is the maximum; inconclusive means response in the unintended direction; inactive means score below 0.9.

How the values were obtained:
[1] = ACEA_ER_AUC_viability: ACEA Biosciences xCELLigence Real-Time Cell Analysis on Estrogen Receptor Agonism for Viability (AID 2283782);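 further: continuous compound exposure with impedance area under curve over 80 h; hit means loss of impedance signal meaning reduced cell growth or viability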
Outline: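 T-47D human breast cells in phenol red-free RPMI1640 with 10% charcoal-stripped FBS were dosed with an 8-point 1:4 dilution series from 100 uM top final concentration, in duplicate. Impedance-based growth was followed for 80 h; AUC analysed versus DMSO.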

AR (gene 367) [2] = biological target: AR (gene 367) (UniProt P10275); assay: ACEA_AR_antagonist_80hr: ACEA Biosciences xCELLigence Real-Time Cell Analysis on Androgen Receptor Antagonism for Proliferation (AID 2283787);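 further: hits lower the impedance growth signal relative to DMSO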
Chain of AR (gene 367) (P10275 whole entry, looked up): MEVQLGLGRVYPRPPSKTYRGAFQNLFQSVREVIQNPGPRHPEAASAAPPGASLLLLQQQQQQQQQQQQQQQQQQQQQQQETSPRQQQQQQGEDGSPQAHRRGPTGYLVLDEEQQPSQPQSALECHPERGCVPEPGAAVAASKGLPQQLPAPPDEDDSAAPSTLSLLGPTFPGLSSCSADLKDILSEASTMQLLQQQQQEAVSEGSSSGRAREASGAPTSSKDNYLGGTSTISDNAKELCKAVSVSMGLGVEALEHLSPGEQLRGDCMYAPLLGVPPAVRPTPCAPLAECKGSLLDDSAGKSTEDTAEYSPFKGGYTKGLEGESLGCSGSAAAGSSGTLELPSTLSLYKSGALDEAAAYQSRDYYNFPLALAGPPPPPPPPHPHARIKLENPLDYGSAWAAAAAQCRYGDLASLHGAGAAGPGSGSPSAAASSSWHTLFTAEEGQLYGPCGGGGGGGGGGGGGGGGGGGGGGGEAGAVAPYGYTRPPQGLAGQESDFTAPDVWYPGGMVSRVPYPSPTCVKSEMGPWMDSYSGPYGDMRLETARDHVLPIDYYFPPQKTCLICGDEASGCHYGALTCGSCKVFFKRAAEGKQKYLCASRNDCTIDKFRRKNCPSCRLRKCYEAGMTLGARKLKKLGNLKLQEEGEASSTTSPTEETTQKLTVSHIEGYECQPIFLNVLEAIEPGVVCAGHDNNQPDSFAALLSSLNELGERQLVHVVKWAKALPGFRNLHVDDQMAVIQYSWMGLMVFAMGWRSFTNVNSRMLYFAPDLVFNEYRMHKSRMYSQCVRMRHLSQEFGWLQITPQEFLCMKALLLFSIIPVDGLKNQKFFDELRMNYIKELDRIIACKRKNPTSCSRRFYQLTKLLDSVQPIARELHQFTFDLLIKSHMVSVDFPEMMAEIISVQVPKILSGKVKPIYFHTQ
Outline: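 Impedance readout (RT-CES), 80 h post-dose; loss-of-signal vs DMSO baseline. 22Rv1 cells in assay medium. Compounds: 8-pt 1:4 series, max 100 uM final, up to 0.5% DMSO; n = 2.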

[3] = ATG_M_06_XSP2: Attagene TRANS-FACTORIAL Multi-Species (XSP2) HepG2 Assay for M06 Transcription Factor (Internal Marker) (AID 2283811);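 further: internal background marker reporter mRNA measured by RT-PCR and capillary electrophoresis; hits are increases in signal above the DMSO baseline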
Outline: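 HepG2 cells transiently transfected with GAL4-UAS multi-reporter constructs, dosed 24 h with 3 nM 6-alpha-fluorotestosterone plus 1.5 nM norgestrel present to stimulate androgen receptor. Reporter mRNA quantified by RT-PCR, 6-FAM labelling, HpaI digestion and capillary electrophoresis; gain-of-signal fitted versus DMSO baseline.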

[4] = tested on: turtle Estrogen Receptor (ERa), gene 101933533; assay: ATG_trERa_XSP2: Attagene TRANS-FACTORIAL Multi-Species (XSP2) HepG2 Assay for turtle Estrogen Receptor (ERa) (AID 2283812);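 further: human HepG2 liver cells transiently expressing turtle ERa-Gal4 chimeric receptor; actives raise reporter signal above DMSO so AC50 reflects agonist activity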
Outline: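 HepG2 cells transiently transfected with GAL4-UAS reporter units expressing turtle ERa-Gal4 chimera. Reporter mRNA measured after 24 h dosing by RT-PCR, fluorescent labelling and capillary electrophoresis; gain of signal fitted versus DMSO.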

[5] = biological target: zebrafish Estrogen Receptor (ER1), esr1 (gene 259252) (UniProt P57717); assay: ATG_zfER1_XSP2: Attagene TRANS-FACTORIAL Multi-Species (XSP2) HepG2 Assay for zebrafish Estrogen Receptor (ER1) (AID 2283816)
Chain of zebrafish Estrogen Receptor (ER1), esr1 (gene 259252) (P57717 whole entry, looked up, the tested form may be a part): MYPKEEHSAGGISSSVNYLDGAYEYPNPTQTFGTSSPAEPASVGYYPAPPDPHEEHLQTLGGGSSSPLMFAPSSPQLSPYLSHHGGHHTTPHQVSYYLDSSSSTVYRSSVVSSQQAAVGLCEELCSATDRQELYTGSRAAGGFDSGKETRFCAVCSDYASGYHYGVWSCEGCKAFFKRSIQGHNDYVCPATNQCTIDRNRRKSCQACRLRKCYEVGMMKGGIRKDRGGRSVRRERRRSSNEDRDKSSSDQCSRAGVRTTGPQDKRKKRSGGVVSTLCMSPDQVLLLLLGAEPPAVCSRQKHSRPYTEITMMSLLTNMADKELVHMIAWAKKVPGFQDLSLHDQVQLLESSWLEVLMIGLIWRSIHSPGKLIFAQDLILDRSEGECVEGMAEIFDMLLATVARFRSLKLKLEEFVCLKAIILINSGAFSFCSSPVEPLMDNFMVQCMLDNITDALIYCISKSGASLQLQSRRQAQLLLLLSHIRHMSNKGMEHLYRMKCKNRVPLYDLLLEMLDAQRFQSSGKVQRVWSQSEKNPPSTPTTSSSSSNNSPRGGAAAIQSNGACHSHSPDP
Outline: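 HepG2 cells transiently transfected with a GAL4-UAS reporter and a chimeric zebrafish ER1-Gal4 construct, dosed 24 h. Reporter mRNA quantified by RT-PCR, labelling, HpaI digestion and capillary electrophoresis, relative to DMSO.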

[6] = STM_H9_NormalizedViability: Cytotoxicity Assessment at 120 hours in the Stemina devTOX quickPredict H9 human embryonic stem cell (hESC)-based Assay (AID 2283784)
Outline: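 Pluripotent H9 hESCs were exposed, with chemical and media replaced every 24 h. Viability was read by CellTiter-Fluor fluorescence, background-corrected and normalized to the 0.1% DMSO neutral control per plate. Loss of signal was fitted.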

AR (gene 367) [7] = biological target: AR (gene 367) (UniProt P10275); assay: ACEA_AR_agonist_80hr: ACEA Biosciences xCELLigence Real-Time Cell Analysis on Androgen Receptor Agonism for Proliferation (AID 2283783);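 further: hits increase impedance growth signal above DMSO baseline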
Outline: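 22Rv1 human prostate cancer cells were seeded after preconditioning in assay medium and monitored overnight, then dosed in an eight-point 1:4 dilution series from 100 uM (≤0.5% DMSO). Impedance-based growth was read at 80 h, gain-of-signal versus DMSO.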

[8] = biological target: Estrogen receptor beta (Homo sapiens) (UniProt Q92731); assay: ATG_hERb_XSP2: Attagene TRANS-FACTORIAL Multi-Species (XSP2) HepG2 Assay for human Estrogen Receptor (ERb) (AID 2283813);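 further: actives raise reporter mRNA above DMSO so AC50 reflects agonist induction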
Chain of Estrogen receptor beta (Homo sapiens) (Q92731 whole entry, looked up, the tested form may be a part): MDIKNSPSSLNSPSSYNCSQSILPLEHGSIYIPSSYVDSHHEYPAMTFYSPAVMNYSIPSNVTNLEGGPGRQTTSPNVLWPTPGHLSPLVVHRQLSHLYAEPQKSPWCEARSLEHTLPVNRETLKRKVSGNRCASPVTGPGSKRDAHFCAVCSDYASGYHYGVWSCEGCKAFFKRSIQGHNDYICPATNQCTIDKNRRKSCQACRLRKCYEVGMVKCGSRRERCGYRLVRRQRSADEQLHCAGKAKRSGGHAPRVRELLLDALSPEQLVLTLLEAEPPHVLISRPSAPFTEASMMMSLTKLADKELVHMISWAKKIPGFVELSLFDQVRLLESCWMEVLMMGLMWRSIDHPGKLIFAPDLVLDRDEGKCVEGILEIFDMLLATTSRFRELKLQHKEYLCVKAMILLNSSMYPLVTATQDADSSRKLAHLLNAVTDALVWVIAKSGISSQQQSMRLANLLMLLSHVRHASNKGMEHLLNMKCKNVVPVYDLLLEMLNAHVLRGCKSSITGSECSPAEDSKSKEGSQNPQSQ
Outline: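 HepG2 cells transiently transfected with GAL4-UAS reporter units and chimeric human ERb-Gal4, 24 h exposure. Reporter mRNA quantified by RT-PCR with FAM labelling, HpaI digestion and capillary electrophoresis; gain of signal versus DMSO.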

[9] = biological target: chicken Estrogen Receptor (ERa), ESR1 (gene 396099) (UniProt P06212); assay: ATG_chERa_XSP2: Attagene TRANS-FACTORIAL Multi-Species (XSP2) HepG2 Assay for chicken Estrogen Receptor (ERa) (AID 2283817);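 further: actives raise reporter signal above DMSO so AC50 reflects ER activation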
Chain of chicken Estrogen Receptor (ERa), ESR1 (gene 396099) (P06212 whole entry, looked up, the tested form may be a part): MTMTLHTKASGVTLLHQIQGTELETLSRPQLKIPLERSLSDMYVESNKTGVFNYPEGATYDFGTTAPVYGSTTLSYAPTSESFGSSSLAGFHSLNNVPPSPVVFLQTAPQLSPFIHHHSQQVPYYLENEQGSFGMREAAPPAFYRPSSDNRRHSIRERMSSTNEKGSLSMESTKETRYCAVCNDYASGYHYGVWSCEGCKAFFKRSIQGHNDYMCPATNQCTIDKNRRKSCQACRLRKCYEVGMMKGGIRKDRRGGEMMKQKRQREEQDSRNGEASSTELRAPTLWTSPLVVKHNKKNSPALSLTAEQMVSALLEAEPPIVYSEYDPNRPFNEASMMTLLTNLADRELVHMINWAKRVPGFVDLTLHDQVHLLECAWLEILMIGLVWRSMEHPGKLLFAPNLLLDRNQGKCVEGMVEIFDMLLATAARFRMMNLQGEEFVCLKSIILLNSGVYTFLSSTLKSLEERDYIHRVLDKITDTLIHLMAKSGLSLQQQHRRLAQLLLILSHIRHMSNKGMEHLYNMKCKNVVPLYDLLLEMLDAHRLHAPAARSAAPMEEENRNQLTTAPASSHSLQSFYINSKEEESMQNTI
Outline: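 HepG2 cells transiently transfected with multiplexed GAL4-UAS reporter units expressing chimeric chicken ERa-Gal4; 24 h compound exposure. Reporter mRNA measured by RT-PCR with 6-FAM labelling, HpaI digestion and capillary electrophoresis; gain-of-signal fitted versus DMSO.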

[10] = biological target: GAL4 Transcription Factor (Internal Marker), GAL4 (gene 855828) (UniProt P04386); assay: ATG_GAL4_XSP2: Attagene TRANS-FACTORIAL Multi-Species (XSP2) HepG2 Assay for GAL4 Transcription Factor (Internal Marker) (AID 2283814);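 further: GAL4 reporter mRNA background control in MRTU transfected cells not a receptor target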
Chain of GAL4 Transcription Factor (Internal Marker), GAL4 (gene 855828) (P04386 whole entry, looked up, the tested form may be a part): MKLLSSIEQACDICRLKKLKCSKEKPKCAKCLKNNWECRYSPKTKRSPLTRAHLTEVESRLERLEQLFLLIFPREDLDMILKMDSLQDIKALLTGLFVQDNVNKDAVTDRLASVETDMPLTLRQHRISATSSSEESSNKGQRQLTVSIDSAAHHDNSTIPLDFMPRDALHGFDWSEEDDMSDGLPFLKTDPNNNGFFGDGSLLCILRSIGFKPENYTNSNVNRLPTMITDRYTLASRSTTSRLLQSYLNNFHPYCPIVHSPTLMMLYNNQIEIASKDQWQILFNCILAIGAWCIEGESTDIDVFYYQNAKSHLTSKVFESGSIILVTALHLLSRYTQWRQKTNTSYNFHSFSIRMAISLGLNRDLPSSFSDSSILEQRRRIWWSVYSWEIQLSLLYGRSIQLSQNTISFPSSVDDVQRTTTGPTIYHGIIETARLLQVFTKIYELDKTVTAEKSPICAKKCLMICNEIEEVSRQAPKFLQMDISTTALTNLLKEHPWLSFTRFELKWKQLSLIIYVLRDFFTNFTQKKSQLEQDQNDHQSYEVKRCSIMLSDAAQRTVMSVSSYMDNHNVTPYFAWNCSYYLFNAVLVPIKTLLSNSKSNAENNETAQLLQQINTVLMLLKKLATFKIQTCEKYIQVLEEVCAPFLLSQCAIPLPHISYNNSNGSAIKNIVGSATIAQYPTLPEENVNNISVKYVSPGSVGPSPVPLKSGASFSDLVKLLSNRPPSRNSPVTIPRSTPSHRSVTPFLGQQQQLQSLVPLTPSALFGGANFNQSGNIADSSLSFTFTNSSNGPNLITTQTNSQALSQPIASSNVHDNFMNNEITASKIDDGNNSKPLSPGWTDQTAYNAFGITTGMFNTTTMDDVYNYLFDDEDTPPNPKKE
Outline: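 HepG2 cells transiently transfected with GAL4-UAS reporter units, stimulated with 3 nM 6-alpha-fluorotestosterone plus 1.5 nM norgestrel, dosed 24 h. Reporter mRNA by RT-PCR/capillary electrophoresis; gain-of-signal fit versus DMSO, background control.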

With CCCCCCCCCC(C)=O the outcome [1] was “inactive” and the outcome (AR (gene 367) [2]) was “inactive”.

For N#Cc1ccc(C2CCCc3cncn32)cc1 (centres undefined), the outcome [3] was “inactive”, the outcome [4] was “inactive” and the outcome [5] was “inactive”.

In the case of CN(C)c1ccc2nc3ccc(=[N+](C)C)cc-3sc2c1, the AC50 [1] is reported as 16500 nM (active) and the AC50 [6] is reported as 4500 nM (active).

For Oc1ccc(-c2ccccc2)c(Cl)c1, the AC50 [1] was 82600 nM (active), the outcome (AR (gene 367) [7]) was “inactive” and the AC50 (AR (gene 367) [2]) was 560 nM (active). The AC50 [4] was 4.73 µM (active) and 2.56 µM (active), the AC50 [8] was 8.87 µM (active) and 8.92 µM (active) and the AC50 [5] was 17.3 µM (active) and 20.1 µM (active). The AC50 [9] was 5.68 µM (active) and 2.43 µM (active).

In the case of Cn1ccnc1, the outcome [1] is reported as “inactive”.

With CCC[Si](OC)(OC)OC the outcome (AR (gene 367) [7]) was “inactive”.

In the case of C=C1C[C@H]2[C@@H]3C=C(C)C4=CC(=O)CC[C@]4(C)[C@H]3CC[C@]2(C)[C@@]1(OC(C)=O)C(C)=O, the outcome (AR (gene 367) [7]) is reported as “inactive”, the AC50 (AR (gene 367) [2]) is reported as 152 nM (active) and the outcome [10] is reported as “inactive”. For the same molecule, the outcome [5] was “inactive”.

With CC(C)CCCCCOC(=O)CS the outcome [1] was “inactive”.

In the case of Cc1cccc(C(C)(C)C)c1O, the outcome [1] is reported as “inactive”.

With CC(=O)OCC=C(C)C the outcome [1] was “inactive”.

With CC1(C)CCC[C@]2(C)[C@H]3CC(=O)O[C@]3(C)CC[C@@H]12 the outcome [1] was “inactive”.

In the case of COc1cc(O)c(C(=O)c2ccccc2)cc1S(=O)(=O)O, the AC50 (AR (gene 367) [7]) is reported as 22.8 nM (active).

In the case of N#Cc1ccc(C(c2ccc(C#N)cc2)n2cncn2)cc1, the outcome (AR (gene 367) [2]) is reported as “inactive”.

With CCCCCC[C@@H](O)C/C=C\CCCCCCCC(=O)OCC(O)CO (some centres undefined) the outcome [1] was “inactive”, the outcome (AR (gene 367) [7]) was “inactive” and the outcome (AR (gene 367) [2]) was “inactive”.
